High-throughput results (PubChem)
In the library only some 2.4% were active in any assay of this set; here they are far more common.
Pol eta inh: qHTS for Inhibitors of Polymerase Eta | DNA polymerase eta (Homo sapiens), Q9Y253 | recombinant Pol eta, fluorescent DNA replication assay | Potency, µM (top dose mostly 114 µM), usual class: inhibitors | 1.2% of 390,000 active
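Pol eta (10 nM) was preincubated with compounds for 15 min at room temperature, after which fluorescent replication substrate (50 nM final) was added to start the reaction. Fluorescence was read kinetically at 0 and 10 min.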
Pol beta inh: qHTS Assay for Inhibitors of DNA Polymerase Beta; Pol beta primer extension/strand displacement, fluorescence kinetic; Potency, µM (top dose mostly 114 µM), actives largely listed as inhibitors; 1.3% of 340,000 active
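10 nM enzyme + cpd, 15 min RT; start with substrate 50 nM final; read 0 min and after 10 min RT. Corrected, normalized data; 4-parameter Hill curve fit.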
TDP1 inh: qHTS Assay for Inhibitors of Tyrosyl-DNA Phosphodiesterase (TDP1). recombinant TDP1, AlphaScreen DNA substrate cleavage. 0.28% of 350,000 active. Tyrosyl-DNA phosphodiesterase 1 (Homo sapiens), Q9NUW8. Potency, µM (doses to about 130 µM), hits mostly inhibitors; note: nearly all actives have a fitted effect of over 40% in size
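Steps: enzyme plus compound, 15 min RT; add biotin/phosphotyrosine-FITC oligonucleotide (15 nM final), react 5 min; add donor/acceptor beads (10 ug/ml final), 10 min; read AlphaScreen. Tdp1 at 1 nM final.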
POLK inh: qHTS for Inhibitors of Polymerase Kappa. DNA polymerase kappa (Homo sapiens), Q9UBT6. purified Pol kappa, fluorescent DNA synthesis assay, 10 min. Potency, µM (series often up to 107 µM), hits mostly inhibitors. 0.53% of 400,000 active. AID 588579, 2011
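10 nM Pol kappa was preincubated with compounds for 15 min at room temperature. Reaction started with 50 nM (final) substrate. Fluorescence read kinetically at 0 and 10 min.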
POLI inh: qHTS for Inhibitors of Polymerase Iota | Potency, µM (titrated, usually from 115 µM), most hits filed as inhibitors | Pol iota fluorescent replication assay, 10 min | 1% of 390,000 active | AID 588590, 2011
Target sequence (Q9UNA4 whole entry, looked up): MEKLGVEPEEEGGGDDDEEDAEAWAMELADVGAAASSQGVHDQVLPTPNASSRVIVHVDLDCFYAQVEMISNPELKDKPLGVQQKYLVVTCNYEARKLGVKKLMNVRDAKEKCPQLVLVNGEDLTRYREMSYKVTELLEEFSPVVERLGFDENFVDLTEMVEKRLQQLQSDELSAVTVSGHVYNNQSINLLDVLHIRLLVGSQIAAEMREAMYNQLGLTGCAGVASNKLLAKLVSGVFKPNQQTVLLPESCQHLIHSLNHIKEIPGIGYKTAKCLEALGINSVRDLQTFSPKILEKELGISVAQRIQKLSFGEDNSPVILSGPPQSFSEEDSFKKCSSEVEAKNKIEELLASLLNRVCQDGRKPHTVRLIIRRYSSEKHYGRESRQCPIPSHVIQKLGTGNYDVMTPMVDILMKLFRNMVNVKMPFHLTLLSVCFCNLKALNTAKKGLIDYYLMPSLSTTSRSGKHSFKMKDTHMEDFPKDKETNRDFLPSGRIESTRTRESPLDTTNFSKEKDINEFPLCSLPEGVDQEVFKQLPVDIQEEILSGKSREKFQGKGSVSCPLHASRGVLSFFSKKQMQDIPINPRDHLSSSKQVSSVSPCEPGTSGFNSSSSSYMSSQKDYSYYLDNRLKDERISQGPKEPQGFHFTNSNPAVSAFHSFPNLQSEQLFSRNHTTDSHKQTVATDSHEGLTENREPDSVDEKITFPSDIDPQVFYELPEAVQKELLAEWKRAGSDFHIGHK
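Fluorescent replication assay read twice, at 0 min and 10 min after adding 50 nM (final) substrate. Enzyme (10 nM) and compounds were first incubated 15 min at room temperature; enzyme-free buffer wells were negative controls.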
Hits are given with their value; – = inactive; ? = inconclusive; · = no result given; [ ] = remark or other dose. Calls come from the whole dose curve; as a rule, active = well fitted curve in the direction sought with a large enough effect; inconclusive = small, poorly fitted or top-dose-only effect, or another doubt; inactive = no such curve, though single readings can be large; an effect the other way counts as inactive or inconclusive.

SMILES	Pol eta inh	Pol beta inh	TDP1 inh	POLK inh	POLI inh
Cc1ccc(S(=O)(=O)N2CCN(c3nc(-c4cccs4)cc4ccccc34)CC2)cc1	·	·	·	–	–
Cc1cccc(N/N=C/c2ccc(O)c(O)c2O)c1	?	10µM	–	?	?
CCCCN(C(=O)CN1CC(C)OC(C)C1)c1c(N)n(CC(C)C)c(=O)[nH]c1=O (stereo not drawn)	–	–	–	–	–
O=c1c(O[C@@H]2O[C@H](CO)C(O)C2O)c(-c2ccc(O)c(O)c2)oc2cc(O)cc(O)c12 (stereo partly drawn)	?	·	–	25µM	35µM
CSc1cc2c(s1)c1cnn(Cc3ccccc3F)c(=O)c1n2C	·	·	–	·	·
CC(=O)N1c2ccc(S(=O)(=O)NCC3CCC(C(=O)Nc4cccc(C)c4C)CC3)cc2CC1C (stereo not drawn)	–	22.4µM	–	–	?
C=CCOC(=O)C1=C[C@@H](c2ccc(Br)cc2)C[C@@H](OCc2ccc(CO)cc2)O1	–	–	–	–	–
CCOc1ccccc1CNC(=O)Cn1nc(C)c2nn(-c3ccc(Cl)cc3)c(C)c2c1=O	–	–	–	–	–
CC(=O)N1CCc2c(sc(NC(=O)c3ccc([N+](=O)[O-])o3)c2C(N)=O)C1	50.1µM	·	·	·	·
COc1ccc(N(Cc2cccs2)C(=O)c2ccc(OCC(C)C)cc2)cc1	–	–	–	–	–
COc1ccc(-c2nnc(NC(=O)c3ccco3)s2)cc1	–	–	39.8µM	–	–
COc1cccc(CNC(=O)c2ccc(NC(=O)N3CC(C)Sc4ccccc43)cc2)c1 (stereo not drawn)	–	–	–	–	–
O=c1c2ccccc2cnn1Cc1nnc(-c2cccs2)o1	–	45µM	–	–	?
CCCCCCCCCCCCCCCC(=O)C1=C(O)C(CO)OC1=O (stereo not drawn)	·	·	–	–[19.4 µM]	·
O=C1C[C@@H](c2ccc(O)c(O)c2)Oc2c1ccc(O[C@@H]1O[C@H](CO)[C@@H](O)[C@H](O)[C@H]1O)c2O	·	·	–	2.7µM	·
CCOc1nc(C#N)nc(N(c2ccccc2)c2ccccc2)n1	·	·	–	–	–
O=C1/C(=C/c2ccc(O)c([N+](=O)[O-])c2)SC(=S)N1Cc1ccccc1	?	–	–	–	–
Cc1ccc(C)n1-c1ccc(C(=O)O)cc1	·	3.16µM	7.94µM	·	·
Cc1ccc(CNC(=O)C2CCN(S(=O)(=O)c3ccc4c(c3)CCCN4C(=O)C3CCC3)CC2)cc1	–	–	–	–	–
O=C(OCC1OC(OC(=O)c2cc(O)c(O)c(OC(=O)c3cc(O)c(O)c(O)c3)c2)[C@@H](OC(=O)c2cc(O)c(O)c(OC(=O)c3cc(O)c(O)c(O)c3)c2)C(OC(=O)c2cc(O)c(O)c(OC(=O)c3cc(O)c(O)c(O)c3)c2)C1OC(=O)c1cc(O)c(O)c(OC(=O)c2cc(O)c(O)c(O)c2)c1)c1cc(O)c(O)c(OC(=O)c2cc(O)c(O)c(O)c2)c1 (stereo partly drawn)	·	·	–	0.006µM	·
Cc1ccc(SCC(c2ccccc2)N2CCN(CC(C)C)CCC2=O)cc1 (stereo not drawn)	·	·	–	–	?
N#C/C(=C\c1ccc(Sc2ccc(Cl)cc2)o1)c1nc2ccccc2[nH]1	?	16µM	–	–	?
CCn1cc(C(=O)O)c(=O)c2cc(F)c(N3CCN(C(=S)NC(=O)c4ccc(OC)cc4)CC3)cc21	–	–	79µM	–	–
COC(=O)CCC(=O)OC1(C)C(=O)C2=CN(CCc3ccccn3)C(c3ccc(OC)cc3)=CC2=C(Br)C1=O (stereo not drawn)	32µM	·	–[21 µM]	–	?
COc1cccc2c1-c1c(O)cccc1C2=O	–	–	·	–	?
SMILES	Pol eta inh	Pol beta inh	TDP1 inh	POLK inh	POLI inh
CN(Cc1nccs1)c1ncnc2ccc(-c3ccc4c(c3)OCO4)cc12	·	·	–	·	·
O=C(NN1C(=O)/C(=C/c2ccc(O)cc2)SC1=S)c1ccccc1O	79µM	–	·	–	?
S=c1[nH]nc(-c2ccccn2)n1/N=C/c1ccc(Cl)c(Cl)c1	–	–	–	–	–
O=S(c1ccccc1O)S(=O)c1ccccc1O (stereo not drawn)	22.4µM	·	·	?	12.6µM
O=C(c1ccc2c(c1)OCCO2)N1CCN(S(=O)(=O)c2c(F)cccc2F)CC1	–	·	–	–	–
Cc1cccc(-c2nc(CN3CCCC(C(=O)NCCc4ccc(Cl)cc4)C3)c(C)o2)c1 (stereo not drawn)	–	–	–	–	–
Cc1nc2c(C(=O)NCCc3ccc(Cl)cc3)c[nH]n2c(=O)c1Cc1ccc(Cl)cc1	89µM	22µM	–	?	79µM
Cc1ccc(-c2nc(Cn3c(SCc4ccc(F)cc4)nc4cccnc43)c(C)o2)cc1	–	–	–	–	–
COc1ccc(OC)c(/C=C/c2cc3ccccc3c[n+]2C)c1	·	·	·	–	–
COc1cc(/C=N/N2C(=O)CSC2=S)ccc1O	–	–	–	79µM	13µM
Cc1ccc(Nc2cc(C)nc3nncn23)c(C)c1	–	–	–	–	–
Cc1ccc(NC(=O)N/C=C/c2ccco2)c(C)c1	79µM	?	–	?	?
NC(C(=O)NC1C(=O)N2C(C(=O)O)=C(Cl)CSC12)c1ccccc1 (stereo not drawn)	·	·	?	–	·
CCC1S/C(=N/N=C/c2ccco2)N(Cc2ccccc2)C1=O (stereo not drawn)	–	–	·	–	–
COc1ccc(Cn2c(C3CCCCC3)nc3c(c(=O)c4ccccc4n3C)c2=O)cc1	?	4.47µM	–	–	–
O=C(O)c1cc(N/N=C/c2ccc(OCc3ccccc3)cc2)ccc1Cl	–	50µM	–	–	–
CCOc1ccc(/C=C2\SC(=S)N(C(C(=O)O)c3ccccc3)C2=O)cc1OC (stereo not drawn)	79.4µM	–	·	–	?
COc1ccc(C(CC(=O)N2CCN(c3ccccc3)CC2)c2c(OC)cc(OC)c3c(-c4ccccc4)cc(=O)oc23)cc1 (stereo not drawn)	·	8.91µM	·	·	·
Cc1ccc(-c2cc(C(F)(F)F)n3nc(-c4cccc(Br)c4)cc3n2)cc1	–	–	·	?	89.1µM
Cc1nn(-c2ccccc2)c(Cl)c1C(=O)NCc1cccs1	?	12.6µM	–	–	?
CCN(CC)N=Nc1ccc(C(=O)O)cc1	–	–	–	–	–
O=C(CCC(=O)Nc1ccc(Cl)cc1Cl)N/N=C/c1ccc([N+](=O)[O-])o1	–	–	–	–	56.2µM
CSc1ccc(/C=C/C(=O)NC(=O)c2ccccc2O)cc1	–	35.5µM	–	–	?
CC12CCC=CC1C(c1cccc(Br)c1)N(Cc1ccccc1)C2=O (stereo not drawn)	·	·	–	–	?
Cc1[nH]c(=O)nc(SCc2cccc(Cl)c2)c1C#N	–	71µM	–	–	–
N#C/C(=C(/O)CCl)c1nc2c(s1)CCc1ccccc1-2	35µM	?	–	–	?
COc1ccc(Nc2oc(/C=C/c3cccc(OC)c3)nc2C#N)cc1	–	?	–	–	–
Cc1ccc(NC(=O)Nc2cn(C)c(=O)c3ccccc23)c(Cl)c1	–	?	·	–	71µM
c1csc(Cc2nn3c(-c4ccncc4)nnc3s2)c1	?	31.6µM	·	39.8µM	20µM
CCCN1CCN(CCCNC(=O)c2cc3c(s2)-c2c(C)cccc2OC3)CC1	–	–	–	–	–
